From PubChem BioAssay (NCATS)
Inconclusive results are not listed. Activity calls are given as the source filed them. Unless noted, calls follow the shape of the dose curve; as a rule, active = well fitted curve in the direction sought with a large enough effect; inconclusive = small, poorly fitted or top-dose-only effect, or another doubt; inactive = no such curve, though single readings can be large; an effect the other way counts as inactive or inconclusive.

Assays:
[1] = target: Peroxisome proliferator-activated receptor alpha (Homo sapiens) (UniProt Q07869); test: qHTS assay for small molecule agonists of the peroxisome proliferator-activated receptor alpha (PPARalpha) signaling pathway (AID 651778); details: PathHunter PPARalpha complementation, chemiluminescence, 6 h; max response: hits give high values; also: % of control where 0% means no effect
Procedure, shortened: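 Cells plated at 2,000/well and held overnight at 37 C, 5% CO2, then compound added by pin tool for 6 hr; after PathHunter detection reagent and 60 min at room temperature, chemiluminescence from enzyme complementation was read.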

[2] = qHTS assay for small molecule agonists of the antioxidant response element (ARE) signaling pathway measured by Nrf2-dependant transcriptional activity - cell viability counter screen (AID 720653; active = well fitted curve in the direction sought with a large enough effect in the repeat runs; an effect the other way counts as inactive or inconclusive; also: % is scaled to controls: 0 for no effect and ±100 for the full control effect); details: ARE-bla HepG2 viability, CellTiter-Glo ATP luminescence, 16 h; max response: hits give low values
Procedure, shortened: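 ARE-bla HepG2 cells (2,000/well) rested 5 hrs at 37C/5% CO2, then exposed to compounds in DMSO for 16 hrs. Viability was read in the same wells as intracellular ATP by luminescence, 30 min at room temperature after reagent addition.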

[3] = qHTS assay for cell viability of HEK293 cells (AID 743288); details: ATP luminescence (CellTiter-Glo), 18 h; max response: hits give low values; also: % is scaled to controls: 0 for no effect and ±100 for the full control effect; nearly all actives have a fitted effect of over 50% in size
Procedure, shortened: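 Quantitative high-throughput screen: compounds were pinned onto parental HEK293 cells (2,000 per well) after a minimum 5 h settling at 37 C, incubated 18 h at 37 C, and intracellular ATP measured by luciferase luminescence.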

[4] = qHTS assay for cell viability of the p53RE-bla HCT-116 cell line (AID 743292); details: p53RE-bla HCT-116 viability, ATP luminescence, 16 h; series mostly up to 95 µM; also: % is scaled to controls: 0 for no effect and ±100 for the full control effect; nearly all actives have a fitted effect of over 55% in size
Procedure, shortened: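 In this qHTS counter-screen, metabolically competent p53RE-bla HCT-116 cells were counted via their ATP content. Compounds were applied for 16 h at 37 C and luciferase-coupled luminescence was measured.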

[5] = qHTS assay for small molecule activators of the human pregnane X receptor (PXR) signaling pathway (AID 720659; call rule not given here; also: 0% is about no effect); details: DPX-2 HepG2 CYP3A4-luciferase, 24 h; series mostly up to 92.3 µM
[6] = target: Tyrosyl-DNA phosphodiesterase 1 (Homo sapiens) (UniProt Q9NUW8); test: Confirmation Assay for Inhibitors of Tyrosyl-DNA Phosphodiesterase (TDP1) (AID 489007); details: recombinant human TDP1 enzymatic activity, dose-response; also: potency is read from the fitted curve at half-maximal effect; nearly all actives have a fitted effect of over 40% in size
Procedure, shortened: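 Loss of AlphaScreen signal reports Tdp1 cleavage of a dual-labelled DNA substrate. Conditions: 1 nM E. coli-derived enzyme, 15 nM substrate, 15 min compound preincubation, 5 min reaction, 10 min bead incubation, all at room temperature.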

Tyrosyl-DNA phosphodiesterase 1 (Homo sapiens), sequence (Q9NUW8 whole entry, looked up): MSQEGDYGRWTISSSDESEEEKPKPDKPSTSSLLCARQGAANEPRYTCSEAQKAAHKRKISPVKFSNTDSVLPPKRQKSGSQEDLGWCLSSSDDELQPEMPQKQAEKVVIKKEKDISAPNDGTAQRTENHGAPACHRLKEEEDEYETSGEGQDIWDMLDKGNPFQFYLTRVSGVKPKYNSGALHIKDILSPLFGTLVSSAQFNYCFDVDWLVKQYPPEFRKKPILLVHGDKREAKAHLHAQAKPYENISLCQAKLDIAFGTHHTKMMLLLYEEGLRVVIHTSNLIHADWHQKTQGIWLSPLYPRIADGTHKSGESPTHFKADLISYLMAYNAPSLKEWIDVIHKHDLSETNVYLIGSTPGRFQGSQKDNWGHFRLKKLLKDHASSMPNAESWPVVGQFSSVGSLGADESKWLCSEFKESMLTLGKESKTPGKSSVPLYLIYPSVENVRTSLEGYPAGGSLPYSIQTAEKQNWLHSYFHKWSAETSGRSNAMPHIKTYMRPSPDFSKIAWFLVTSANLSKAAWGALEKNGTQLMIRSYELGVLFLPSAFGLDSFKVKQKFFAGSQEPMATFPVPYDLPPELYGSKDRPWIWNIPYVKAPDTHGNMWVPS
Peroxisome proliferator-activated receptor alpha (Homo sapiens), sequence (Q07869 whole entry, looked up): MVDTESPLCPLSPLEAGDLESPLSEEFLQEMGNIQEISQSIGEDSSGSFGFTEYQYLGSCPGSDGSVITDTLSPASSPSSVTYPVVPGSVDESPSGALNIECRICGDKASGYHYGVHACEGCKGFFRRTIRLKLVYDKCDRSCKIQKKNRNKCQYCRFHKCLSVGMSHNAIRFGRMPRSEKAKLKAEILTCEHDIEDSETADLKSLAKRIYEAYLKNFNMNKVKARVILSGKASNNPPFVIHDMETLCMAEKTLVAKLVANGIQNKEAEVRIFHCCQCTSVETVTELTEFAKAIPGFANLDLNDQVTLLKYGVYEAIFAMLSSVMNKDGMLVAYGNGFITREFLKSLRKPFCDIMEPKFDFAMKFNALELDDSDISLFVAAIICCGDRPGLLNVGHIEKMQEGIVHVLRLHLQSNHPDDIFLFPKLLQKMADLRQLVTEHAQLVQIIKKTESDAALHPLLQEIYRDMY

N[C@@H](Cc1ccccc1)C(=O)O
inactive: max response [1] -0.0138% | max response [2] -5.99% | max response [3] 2.21% | Potency [4] | outcome [5]

O=C(O)[C@@H](O)[C@@H](O)[C@H](O)[C@H](O)CO
active: Potency [6] 5.01 µM
